Reference: PubChem BioAssay AID630 (Emory University Molecular Libraries Screening Center, 2007)
Screen size: about 88,000 compounds; about 260 (0.3%) were called active.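 The calls were made as follows: active = compounds that reduce the energy-transfer binding signal between the protein and its labelled peptide by more than half; inactive = the rest.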 The sample as a whole holds a higher share of actives than the screen did.

Each molecule was assayed against Mothers against decapentaplegic homolog 3 (Homo sapiens) (UniProt P84022) (assay: blockers of Smad3 binding to FoxH1 – biochemical, TR-FRET, primary screen (AID 630;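 also: 0% = Smad3 plus labelled peptide maximal FRET and 100% = peptide-only background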)). Settings: TR-FRET Smad3/Dy647-FoxH1 peptide binding, europium anti-His; at 25 µM; hits give high values.
Mothers against decapentaplegic homolog 3 (Homo sapiens), sequence (P84022 whole entry, looked up): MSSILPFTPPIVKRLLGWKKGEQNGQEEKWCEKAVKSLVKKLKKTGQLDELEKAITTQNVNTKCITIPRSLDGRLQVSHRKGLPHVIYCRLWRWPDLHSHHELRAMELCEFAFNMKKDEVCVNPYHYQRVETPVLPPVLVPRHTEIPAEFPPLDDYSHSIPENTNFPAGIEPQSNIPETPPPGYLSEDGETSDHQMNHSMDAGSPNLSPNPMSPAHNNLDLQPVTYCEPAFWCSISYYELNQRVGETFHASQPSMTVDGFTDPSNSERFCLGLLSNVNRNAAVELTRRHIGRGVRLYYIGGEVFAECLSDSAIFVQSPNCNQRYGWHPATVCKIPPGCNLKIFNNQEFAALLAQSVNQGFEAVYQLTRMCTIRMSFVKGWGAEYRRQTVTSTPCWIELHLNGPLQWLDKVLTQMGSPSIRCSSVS
With `COc1ccc(-c2nc3ccccc3n2CCC(C)C)cc1OC` the inhibition was -3.34% (inactive).
For `Cc1cc(C)nc(N2CCN(c3ncnc4c3oc3ccccc34)CC2)n1`, the inhibition was 2.31% (inactive).
With `O=C(c1cc2sccc2n1Cc1ccc(F)cc1)N1CCc2ccccc21` the inhibition was 4.44% (inactive).
With `COc1ccc(C(=O)OCC(=O)NCC2CCCCC2)cc1S(=O)(=O)N1CCCc2ccccc21` the inhibition was 0.19% (inactive).
In the case of `CCOCCOCCC(C(=O)O)P(=O)(c1ccccc1)c1ccccc1` (stereo not given), the inhibition is reported as 71.7% (active).
`Cc1cccc(C)c1NC(=O)CSc1nnc(-c2ccccc2)n1Cc1ccc2c(c1)OCO2` was tested, and the inhibition was 14.3% (inactive).
In the case of `C=CCN(N=Nc1cccc([N+](=O)[O-])c1)c1cccc([N+](=O)[O-])c1`, the inhibition is reported as 5.93% (inactive).
For `Cc1cc2c(cc1C)NC1=C(N2)O[C@H](c2c[nH]c3ccc(COc4ccccc4)cc23)C1=O`, the inhibition was 81.3% (active).
In the case of `COc1ccc(C(=O)Nc2ccc(CN3CCOCC3)cc2)cc1`, the inhibition is reported as 11% (inactive).
With `CC(C)Nc1ncnc2c1nnn2Cc1ccccc1` the inhibition was -8.78% (inactive).
In the case of `COc1ccc(C2(CNC(=O)C(c3ccccc3)c3ccccc3)CCOCC2)cc1OC`, the inhibition is reported as 3.2% (inactive).
For `CCOC(=O)NC(C(F)(F)F)(C(F)(F)F)P(=O)(c1ccccc1)c1ccccc1`, the inhibition was 6.78% (inactive).
With `Cn1cnc([N+](=O)[O-])c1Nc1ccccc1O` the inhibition was -0.46% (inactive).
`O=C(Cc1c(O)c2ccccc2[nH]c1=O)NCc1ccccc1` was tested, and the inhibition was 7.06% (inactive).
In the case of `CCn1c(SCC(=O)Nc2ccc(OC)c(OC)c2)nnc1-c1c[nH]c2ccccc12`, the inhibition is reported as -6.68% (inactive).
With `Cc1nc(NC(=O)C2CCCCC2)sc1C` the inhibition was 10.5% (inactive).
For `O=C(O)COc1c(Cl)cc(Cl)c2cccnc12`, the inhibition was -8.45% (inactive).
For `O=C(O)CCCCc1nc2ccccc2s1`, the inhibition was -2.94% (inactive).
`c1ccc2c(-c3nn4nnnc4c4ccccc34)cccc2c1` was tested, and the inhibition was 1.52% (inactive).
`COc1ccc(S(=O)(=O)Nc2ccc(F)cc2)c(C)c1C` was tested, and the inhibition was -18.5% (inactive).
`COc1ccc(CN(CC(=O)NC2CCCC2)C(=O)CCC(=O)Nc2cc(C)on2)cc1` was tested, and the inhibition was -0.48% (inactive).
For `CCCn1c(C)cc(C(=O)COC(=O)c2c(C)nn(-c3ccccc3)c2C)c1C`, the inhibition was -7.34% (inactive).
With `Cc1cc2cc(CNC(=O)c3cccs3)ccc2[nH]1` the inhibition was 4.85% (inactive).
In the case of `c1ccc(C(c2ccccc2)N2CCN(Cc3nnnn3C3CCCCC3)CC2)cc1`, the inhibition is reported as -7.75% (inactive).
With `CCc1ccccc1NC(=O)CN(C)S(=O)(=O)c1ccc2c(c1)c(=O)n(C)c(=O)n2C` the inhibition was -4.79% (inactive).
In the case of `CCN1CCN(c2ncnc3c2oc2nc(C)c4c(c23)CC(C)(C)OC4)CC1`, the inhibition is reported as -8.93% (inactive).
With `COCCOCCn1cnc2ccccc21` the inhibition was 8.15% (inactive).
`Cc1ccc(/C=N/NC(=O)Cn2nc(C)c(Br)c2C)o1` was tested, and the inhibition was 21.4% (inactive).
For `Cn1c(Cn2nnc3ccccc32)nnc1SCC(=O)c1ccccc1F`, the inhibition was 16.9% (inactive).
For `Cc1ccc(S(=O)(=O)N(C)C2(C)CCS(=O)(=O)C2)cc1` (stereo not given), the inhibition was -7.37% (inactive).
With `CC(C)CCNC(=O)Cn1c(=O)oc2cc(S(=O)(=O)N3CC(C)CC(C)C3)ccc21` (stereo not given) the inhibition was 7.82% (inactive).
`O=C(O)[C@@H]1CCc2ccc3ccccc3c2[C@H]1c1cccc2ccccc12` was tested, and the inhibition was -9.06% (inactive).
With `CC1=NN(c2ccccc2)C(=O)[C@H]1N=Nc1ccc(S(N)(=O)=O)cc1` the inhibition was -0.1% (inactive).
In the case of `N#C/C(=C(\O)CCl)c1nnc2n1CCCCC2`, the inhibition is reported as 0.54% (inactive).
`Cc1ccc(-n2c(=O)cc(N3CCN(Cc4ccccc4)CC3)[nH]c2=O)cc1` was tested, and the inhibition was 2.1% (inactive).
For `O=C(C1=C(O)C(=O)N(Cc2ccccc2)C1c1ccco1)c1ccco1` (stereo not given), the inhibition was 12.4% (inactive).
For `CCC(CC)C(=O)N1CC(=O)Nc2ccc(Br)cc2C1c1ccccc1` (stereo not given), the inhibition was 1.61% (inactive).
`C[C@H](CCC(=O)O)[C@@H]1CC[C@@H]2[C@H]3CC[C@H]4C[C@@H](O)CC[C@]4(C)[C@@H]3C[C@H](O)[C@]21C` was tested, and the inhibition was -5.18% (inactive).
In the case of `C=CCN(C(=O)Cn1ncc2c1-c1cc(C)ccc1OC2)c1ccccc1`, the inhibition is reported as -12.8% (inactive).
With `OC(COc1ccc2ccccc2c1)Cn1cncn1` (stereo not given) the inhibition was 6.06% (inactive).
In the case of `OC[C@@H]1O[C@H](n2cnc3c(SCc4ccccc4)ncnc32)[C@H](O)[C@H]1O`, the inhibition is reported as 4.63% (inactive).
`COC(=O)Nc1ccc(S(=O)(=O)N2CCN(CCN3C(=O)C4C5C=CC(C5)C4C3=O)CC2)cc1` (stereo not given) was tested, and the inhibition was 6.97% (inactive).
`O=C(COc1ccccc1)Nc1nonc1NC(=O)COc1ccccc1` was tested, and the inhibition was 8.67% (inactive).
For `Cc1cc(NC(=O)CS(=O)(=O)c2cn(C)c3ccccc23)no1`, the inhibition was -0.74% (inactive).
In the case of `CN(C)c1ccc(CNC2C3CC4CC(C3)CC2C4)cc1` (stereo not given), the inhibition is reported as 8.16% (inactive).
In the case of `COc1ccc2c(c1)cc1n2CCN=C1NN`, the inhibition is reported as 17.3% (inactive).
`CC(NC(=O)C1CCC(CNc2c(N3CCOCC3)c(=O)c2=O)CC1)c1ccccc1` (stereo not given) was tested, and the inhibition was -2.58% (inactive).
With `CCOc1ccc(C(O)Cc2nc3ccccc3n2C)cc1` (stereo not given) the inhibition was 3.1% (inactive).
With `CS(=O)(=O)c1ccc(/C=N/NC(N)=S)cc1` the inhibition was 20.2% (inactive).
For `COC(=O)c1ccc(NC(=O)C23CC4CC(C2)CC(n2cnc(Cl)n2)(C4)C3)cc1`, the inhibition was 4.51% (inactive).
`O=C(c1ccco1)N1CCN(C(=O)C2CCCN(S(=O)(=O)c3cccc4nsnc34)C2)CC1` (stereo not given) was tested, and the inhibition was -9.4% (inactive).
With `CCOc1c(Cl)cc(/C=N/O)cc1OC` the inhibition was 5.66% (inactive).
With `CCC1CCCCN1CCCNC(=O)C1CCC(Cn2c(=O)[nH]c3ccccc3c2=O)CC1` (stereo not given) the inhibition was 14.2% (inactive).
In the case of `COC(=O)c1ccccc1Sc1c(/C=N/OCc2ccc(Cl)cc2)c(C(F)(F)F)nn1C`, the inhibition is reported as 1.08% (inactive).
For `C=CCO/N=C(\C)c1c(O)c(C)c(-c2ccccc2)n(-c2ccccc2)c1=O`, the inhibition was 0.29% (inactive).
For `CC(C)c1nc2oc3c(N4CCN(C)CC4)ncnc3c2c2c1CCC2`, the inhibition was 51.1% (active).
`CNC(=O)c1nnc(Cc2ccc(Cl)cc2)o1` was tested, and the inhibition was -6.06% (inactive).
`O=S(=O)(O)c1ccc(O)c2ncccc12.O=S(=O)(O)c1ccc(O)c2ncccc12.[Zn]` was tested, and the inhibition was 63.9% (active).
For `OCCNc1nc2ccccc2[nH]1`, the inhibition was 3.77% (inactive).
In the case of `Cc1ccc(C2NC(=S)NC3=C2N2CCC3CC2)cc1` (stereo not given), the inhibition is reported as 2.12% (inactive).
In the case of `Cc1ccc(-n2ccc(=O)c(C(=O)O)n2)cc1`, the inhibition is reported as 0.02% (inactive).
With `O=S1(=O)C=C(SCCN2CCCC2)c2ccccc21` the inhibition was 17.4% (inactive).
`Cc1noc(COc2ccccc2OCc2onc(C)c2Cl)c1Cl` was tested, and the inhibition was -10.7% (inactive).
With `O=C(Nc1ccccc1C(=O)NCCCn1ccnc1)c1ccc(Cl)cc1Cl` the inhibition was -0.02% (inactive).
`COC(=O)c1nc(NC(=O)c2ccccc2)n[nH]1` was tested, and the inhibition was 1.94% (inactive).
With `CC(C)CNC(=S)NNC(=O)c1nn(C)cc1Cl` the inhibition was 3.44% (inactive).
`C[C@H]1O[C@@H](CC(=O)O)Cc2c1c(O)c1c(O)cc(-c3cc(=O)c4c(=O)c5c(c(=O)c=4c3=O)C[C@H](CC(=O)O)O[C@@H]5C)c(O)c1c2O` was tested, and the inhibition was 95.5% (active).
For `CCOc1ccc(NC(=O)C2CCCN(C(=O)Nc3ccccc3)C2)cc1` (stereo not given), the inhibition was 10.5% (inactive).
With `CC1(C)CC(=O)C=C(N2CCCC2)C1` the inhibition was -13.5% (inactive).
In the case of `CC(O)CN(Cc1ccc(Cl)cc1)CC(C)O` (stereo not given), the inhibition is reported as 0.45% (inactive).
With `O=C(O)c1ccc(C(=O)c2ccccc2C(=O)O)cc1C(=O)O` the inhibition was 63.5% (active).
For `COC(=O)C1=C(C(=O)c2ccc(C)cc2)C(c2ccccc2)n2nnnc2N1` (stereo not given), the inhibition was -4.2% (inactive).
With `O=C(CCN1CCc2ccccc2C(O)(c2ccccc2)C1)c1ccc2c(c1)OCCO2` (stereo not given) the inhibition was 8.66% (inactive).
For `CCC(c1nnnn1C1CCCC1)N1CCN(C(=O)c2ccco2)CC1` (stereo not given), the inhibition was 56.9% (active).
With `CC(C)C(c1nnnn1CCc1ccccc1)N1CCN(C(=O)c2ccco2)CC1` (stereo not given) the inhibition was -1.2% (inactive).
`COc1cccc(N=c2oc3c(C)ncc(CO)c3cc2C(N)=O)c1` was tested, and the inhibition was 10.9% (inactive).
In the case of `O=C(OCC#CCSc1nnc(-c2ccncc2)o1)c1sc2ccccc2c1Cl`, the inhibition is reported as 8.98% (inactive).
For `COc1ccc(NC(=S)N2N=CCC2c2ccccc2)cc1` (stereo not given), the inhibition was -1.54% (inactive).
`O=C(c1ccc(O)cc1)c1ccc(C(=O)O)c(C(=O)O)c1` was tested, and the inhibition was -7.32% (inactive).
For `Cc1cccc(N2CCN(C(=O)c3cnn4c(C(F)F)cc(-c5ccccc5)nc34)CC2)c1C`, the inhibition was 8.08% (inactive).
`O=C(O)c1nn(-c2ccc(Cl)cc2)c2c1C(=O)c1ccccc1C2=O` was tested, and the inhibition was 53.4% (active).
In the case of `COc1ccc(N/N=C2/CCCCC2=O)cc1`, the inhibition is reported as -1.11% (inactive).
`CCOC(=O)c1ccc2c(c1)nc(SCC(=O)NC(C)C)n2CC` was tested, and the inhibition was 20% (inactive).
For `Cc1oc2nc(SCC(=O)Nc3ccc(S(N)(=O)=O)cc3)nc(NC(=O)c3ccccc3)c2c1C`, the inhibition was -117% (inactive).
`COc1cc(N2CCCC2)c(OC)cc1/C=C(/C#N)c1cccc(Br)c1` was tested, and the inhibition was 0.41% (inactive).
With `Cc1ccc(C2C(C#N)C(C#N)N3CCCN23)cc1` (stereo not given) the inhibition was -8.98% (inactive).
In the case of `CCOC(=O)C(C)n1cnc2sc(C)c(C)c2c1=O` (stereo not given), the inhibition is reported as 5.75% (inactive).
In the case of `Cc1cc(Cl)c(S(=O)(=O)N(C)C)cc1OCC(N)=O`, the inhibition is reported as -1.09% (inactive).
With `C/C(N[O-])=C(\C)[N+]([O-])=[Co].CC(=N\[O-])/C(C)=N/[O-].[CH2-]CCN1CCOCC1.c1ccncc1` the inhibition was 25% (inactive).
With `CC1CCN(C(=O)c2cc3nc(C4CC4)cc(C(F)(F)F)n3n2)CC1` the inhibition was 6.46% (inactive).
